Results published in PubChem BioAssay (NCI).
Compounds without any hit were thinned out: in the full panel of roughly 79,000, 15% have a hit. Unmarked numbers belong to inactive results. The source made the active and inactive calls. No stated cut-off is given here; in the data, active means growth inhibition above about 70%; inactive means the rest.

What was measured:
[1] = NCI Yeast Anticancer Drug Screen. Data for the rad50 strain (AID 155);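 further: 0% = growth of vehicle-only cultures of the same strain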; settings: S. cerevisiae rad50 strain growth inhibition; at 50.0 µM; hits give high values
In short: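 Cells are treated with compound, grown, and their growth is then scored against vehicle-only cultures of the same repair-deficient yeast strain.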

[2] = NCI Yeast Anticancer Drug Screen. Data for the mec2-1 strain (AID 157); settings: S. cerevisiae mec2-1 strain, at 50.0 µM, hits give high values
In short: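 Cells of the genetically defined mec2-1 yeast strain are incubated with test compound. Inhibition of growth is calculated against vehicle-treated controls.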

[3] = NCI Yeast Anticancer Drug Screen. Data for the sgs1 mgt1 strain (AID 161);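 further: 0% = growth of cultures given vehicle only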; settings: S. cerevisiae sgs1 mgt1 strain, at 50.0 µM, hits give high values
In short: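 Genetically altered yeast, compound exposure, growth inhibition relative to vehicle.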

[4] = NCI Yeast Anticancer Drug Screen. Data for the cln2 rad14 strain (AID 165);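 further: 0% = growth equal to vehicle treated cultures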; settings: S. cerevisiae cln2 rad14 strain, at 50.0 µM, hits give high values
In short: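 The screen exposed genetically defined yeast (cln2 rad14) to test compounds and scored growth inhibition relative to vehicle-treated controls.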

[5] = NCI Yeast Anticancer Drug Screen. Data for the bub3 strain (AID 167); settings: S. cerevisiae bub3 mutant strain, at 50.0 µM, hits give high values
In short: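 Part of a panel of yeast mutants defective in DNA damage repair or cell cycle regulation. Each strain is grown with compound, and inhibition is calculated relative to solvent-treated cultures.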

[6] = NCI Yeast Anticancer Drug Screen. Data for the mlh1 rad18 strain (AID 175); settings: S. cerevisiae mlh1 rad18 strain growth inhibition; at 50.0 µM; hits give high values
In short: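 Compound-treated yeast growth, normalised to vehicle controls. Strain bears defined DNA repair mutations.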

**Q.** Which results are given for `O=C1c2ccccc2C(=O)N1CCSCCSCCN1C(=O)c2ccccc2C1=O`?
**A.** growth inhibition [1]: -3.1%; growth inhibition [2]: -13.7%; growth inhibition [3]: 12.6%; growth inhibition [4]: 14.6%; growth inhibition [5]: -7.15%; growth inhibition [6]: 10.2%

**Q.** Which growth inhibition [1] does the source give for `O/N=C1\CCCCC1C(NO)c1ccccc1` (stereo unspecified) here?
**A.** 2.4%

**Q.** What about the growth inhibition [2] of the same molecule?
**A.** -4.25%

**Q.** And the growth inhibition [3]?
**A.** -7.9%

**Q.** And the growth inhibition [4]?
**A.** -16.4%

**Q.** And the growth inhibition [5]?
**A.** -12.2%

**Q.** And the growth inhibition [6]?
**A.** 9.35%

**Q.** With `Cc1c(C)c(C(=O)O)c(C)c(C)c1C(=O)O` as the molecule, how does the growth inhibition [1] read?
**A.** 25.9%

**Q.** What about the growth inhibition [2] of the same molecule?
**A.** -8.1%

**Q.** What about the growth inhibition [3] of the same molecule?
**A.** 17.9%

**Q.** What about the growth inhibition [4] of the same molecule?
**A.** 9.1%

**Q.** What about the growth inhibition [5] of the same molecule?
**A.** 24.4%

**Q.** And the growth inhibition [6]?
**A.** 0.05%

**Q.** With `Cn1c(N)c(NC(=O)CC#N)c(=O)n(C)c1=O` as the molecule, how does the growth inhibition [1] read?
**A.** 20.9%

**Q.** What about the growth inhibition [2] of the same molecule?
**A.** 2.7%

**Q.** What about the growth inhibition [3] of the same molecule?
**A.** 27.3%

**Q.** And the growth inhibition [4]?
**A.** 21%

**Q.** What about the growth inhibition [5] of the same molecule?
**A.** -9.85%

**Q.** And the growth inhibition [6]?
**A.** 21.1%

**Q.** Which growth inhibition [1] does the source give for `COc1cc(-c2cccs2)sc1-c1cccs1` here?
**A.** 10.4%

**Q.** And the growth inhibition [2]?
**A.** -7.15%

**Q.** What about the growth inhibition [3] of the same molecule?
**A.** 31.4%

**Q.** And the growth inhibition [4]?
**A.** 8.95%

**Q.** What about the growth inhibition [5] of the same molecule?
**A.** 19.6%

**Q.** And the growth inhibition [6]?
**A.** 13.2%

**Q.** Which growth inhibition [1] does the source give for `CCOC1([N+](=O)[O-])c2ccccc2-c2nc3ccccc3cc21` (stereo unspecified) here?
**A.** 96.8% (active)

**Q.** And the growth inhibition [2]?
**A.** 75.5% (active)

**Q.** What about the growth inhibition [3] of the same molecule?
**A.** 74% (active)

**Q.** What about the growth inhibition [4] of the same molecule?
**A.** 63.7%

**Q.** And the growth inhibition [5]?
**A.** 78.8% (active)

**Q.** What about the growth inhibition [6] of the same molecule?
**A.** 92.4% (active)

**Q.** Which growth inhibition [1] does the source give for `c1ccc(-c2ccc(-c3cc4ccccc4c4ccccc34)cc2)cc1` here?
**A.** -13.8%

**Q.** What about the growth inhibition [2] of the same molecule?
**A.** -15%

**Q.** What about the growth inhibition [3] of the same molecule?
**A.** -17.2%

**Q.** What about the growth inhibition [4] of the same molecule?
**A.** -5.8%

**Q.** And the growth inhibition [5]?
**A.** -10.3%

**Q.** What about the growth inhibition [6] of the same molecule?
**A.** -9.2%

**Q.** What does the source list for `CCN1/C(=C/C=C/C=C/c2oc3ccccc3[n+]2CC)Oc2ccccc21`?
**A.** growth inhibition [1]: 34%; growth inhibition [2]: 5.6%; growth inhibition [3]: 10.1%; growth inhibition [4]: 36.8%; growth inhibition [5]: 0.2%; growth inhibition [6]: 17.2%

**Q.** Which results are given for `Cn1c(=O)c2[nH]c(SCc3ccccn3)nc2n(C)c1=S`?
**A.** growth inhibition [1]: 6.05%; growth inhibition [2]: -42.5%; growth inhibition [3]: -20.9%; growth inhibition [4]: -47.1%; growth inhibition [5]: -26.6%; growth inhibition [6]: 13.4%

**Q.** Which growth inhibition [1] does the source give for `COC1c2ccccc2C=CN1c1ccc([N+](=O)[O-])cc1[N+](=O)[O-]` (stereo unspecified) here?
**A.** 61.8%

**Q.** And the growth inhibition [2]?
**A.** 70.4% (active)

**Q.** What about the growth inhibition [3] of the same molecule?
**A.** 69.2%

**Q.** And the growth inhibition [4]?
**A.** 27.4%

**Q.** And the growth inhibition [5]?
**A.** 59.1%

**Q.** And the growth inhibition [6]?
**A.** 71.2% (active)

**Q.** Which results are given for `COc1ccc(-n2cc[n+](C)c2/C=N\O)cc1`?
**A.** growth inhibition [1]: -3.1%; growth inhibition [2]: 0.95%; growth inhibition [3]: 3.2%; growth inhibition [4]: -43.3%; growth inhibition [5]: -31.8%; growth inhibition [6]: -13.6%

**Q.** With `NC(Cc1cc(I)c(Oc2ccc(O)c(I)c2)c(I)c1)C(=O)O` (stereo unspecified) as the molecule, how does the growth inhibition [1] read?
**A.** -5.1%

**Q.** What about the growth inhibition [2] of the same molecule?
**A.** -1.35%

**Q.** What about the growth inhibition [3] of the same molecule?
**A.** -9.5%

**Q.** What about the growth inhibition [4] of the same molecule?
**A.** -27.5%

**Q.** And the growth inhibition [5]?
**A.** -30.5%

**Q.** What about the growth inhibition [6] of the same molecule?
**A.** 33.4%

**Q.** Which growth inhibition [1] does the source give for `CC(C)C(C(=O)O)N(C)C(=O)c1cnc2ccccc2n1` (stereo unspecified) here?
**A.** 9.1%

**Q.** And the growth inhibition [2]?
**A.** -1.2%

**Q.** And the growth inhibition [3]?
**A.** -0.6%

**Q.** And the growth inhibition [4]?
**A.** 22.9%

**Q.** And the growth inhibition [5]?
**A.** 17.6%

**Q.** What about the growth inhibition [6] of the same molecule?
**A.** -6.2%

**Q.** Which results are given for `O=C1C=CC(=NCl)C=C1`?
**A.** growth inhibition [1]: -18.6%; growth inhibition [2]: -24.9%; growth inhibition [3]: 4.35%; growth inhibition [4]: -21.9%; growth inhibition [5]: 1.15%; growth inhibition [6]: 10.6%

**Q.** For `CC(=O)c1ccc(O)c(C)c1`, which growth inhibition [1] is on record?
**A.** -9.3%

**Q.** And the growth inhibition [2]?
**A.** -8.9%

**Q.** And the growth inhibition [3]?
**A.** -6.55%

**Q.** And the growth inhibition [4]?
**A.** 5.5%

**Q.** What about the growth inhibition [5] of the same molecule?
**A.** -8.1%

**Q.** What about the growth inhibition [6] of the same molecule?
**A.** -0.2%

**Q.** With `CCOC(=O)C1=C(C)NC(=O)NC1c1ccc(OC)cc1OC` (stereo unspecified) as the molecule, how does the growth inhibition [1] read?
**A.** -2.15%

**Q.** What about the growth inhibition [2] of the same molecule?
**A.** -25.6%

**Q.** And the growth inhibition [3]?
**A.** -11.7%

**Q.** And the growth inhibition [4]?
**A.** 18.6%

**Q.** What about the growth inhibition [5] of the same molecule?
**A.** -18%

**Q.** And the growth inhibition [6]?
**A.** -6.5%

**Q.** Which results are given for `CC(=O)OCC(C)Cc1ccc(C(C)(C)C)cc1` (stereo unspecified)?
**A.** growth inhibition [1]: 3%; growth inhibition [2]: 0.3%; growth inhibition [3]: 0.7%; growth inhibition [4]: -4%; growth inhibition [5]: 9.6%; growth inhibition [6]: -2.4%

**Q.** With `C#CCC1CCCC/C1=N\Nc1ccc([N+](=O)[O-])cc1[N+](=O)[O-]` (stereo unspecified) as the molecule, how does the growth inhibition [1] read?
**A.** 2.25%

**Q.** And the growth inhibition [2]?
**A.** 3.2%

**Q.** What about the growth inhibition [3] of the same molecule?
**A.** -4.4%

**Q.** What about the growth inhibition [4] of the same molecule?
**A.** -1.75%

**Q.** What about the growth inhibition [5] of the same molecule?
**A.** 4.4%

**Q.** And the growth inhibition [6]?
**A.** 4.1%

**Q.** For `CNc1ccc(Cl)cc1C(N)=O`, which growth inhibition [1] is on record?
**A.** 2.8%

**Q.** What about the growth inhibition [2] of the same molecule?
**A.** 6.9%

**Q.** What about the growth inhibition [3] of the same molecule?
**A.** 28.7%

**Q.** What about the growth inhibition [4] of the same molecule?
**A.** -3.25%

**Q.** What about the growth inhibition [5] of the same molecule?
**A.** 7.05%

**Q.** What about the growth inhibition [6] of the same molecule?
**A.** 19.9%

**Q.** For `CCCCC/C(C)=C\C(=O)O`, which growth inhibition [1] is on record?
**A.** 8.95%

**Q.** And the growth inhibition [2]?
**A.** 9.4%

**Q.** What about the growth inhibition [3] of the same molecule?
**A.** 7.25%

**Q.** What about the growth inhibition [4] of the same molecule?
**A.** -14.2%

**Q.** What about the growth inhibition [5] of the same molecule?
**A.** -2.4%

**Q.** What about the growth inhibition [6] of the same molecule?
**A.** 5.35%

**Q.** Which growth inhibition [1] does the source give for `O=C(O)CCCCl` here?
**A.** 12.3%

**Q.** And the growth inhibition [2]?
**A.** -7.8%

**Q.** What about the growth inhibition [3] of the same molecule?
**A.** 16.2%

**Q.** What about the growth inhibition [4] of the same molecule?
**A.** 13.7%

**Q.** And the growth inhibition [5]?
**A.** 12.7%

**Q.** What about the growth inhibition [6] of the same molecule?
**A.** 26%
